# Measurements from paper PMC7862700, “An all-to-all approach to the identification of sequence-specific readers for epigenetic DNA modifications on cytosine”.
# Columns and labels:
# Test in all cases: DAPPL (digital affinity profiling via proximity ligation, sequencing); 10 mM Tris-HCl pH 7.5, 50 mM NaCl, 1 mM DTT, 4% glycerol, room temperature, 30 min; GST-TFs on glutathione beads, 16-mer random dsDNA library, 0.1% formaldehyde crosslink after washing; high values mean tight binding
# Conditions in all cases: protein: recombinant; tags: N-terminal GST; dsDNA, one strand shown
# ELK1 = biological target: T1, ELK1 (Homo sapiens, UniProt P19419 1-428)
# T1 sequence: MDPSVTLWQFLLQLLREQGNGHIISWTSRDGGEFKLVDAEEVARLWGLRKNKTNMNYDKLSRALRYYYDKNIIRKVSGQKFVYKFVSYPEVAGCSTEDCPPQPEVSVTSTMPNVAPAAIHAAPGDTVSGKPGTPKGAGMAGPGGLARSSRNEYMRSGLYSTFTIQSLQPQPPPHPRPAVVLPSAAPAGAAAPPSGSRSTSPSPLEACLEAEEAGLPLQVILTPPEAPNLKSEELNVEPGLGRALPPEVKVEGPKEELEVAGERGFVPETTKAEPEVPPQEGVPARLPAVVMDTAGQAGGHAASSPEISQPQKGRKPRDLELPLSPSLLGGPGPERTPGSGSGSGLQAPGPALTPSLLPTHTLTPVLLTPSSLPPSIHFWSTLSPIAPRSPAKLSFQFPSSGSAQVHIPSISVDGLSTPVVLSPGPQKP
# Outline: (§1)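 GST fusions of human transcription factors were expressed in yeast and captured with glutathione beads. Once given DNA barcodes and pooled alongside a tag-only sample, they were incubated for 30 min at room temperature with 200 nmole of a random double-stranded 16-mer DNA library in Tris/NaCl/DTT/glycerol buffer, then washed, crosslinked (0.1% formaldehyde), proximity-ligated, PCR-amplified and sequenced on an Illumina NextSeq500. The binding signal of each hexamer is its read frequency for a factor divided by its frequency for the tag-only sample.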
# GABPA = biological target: T2, GABPA (Homo sapiens, UniProt Q06546 1-454)
# T2 sequence: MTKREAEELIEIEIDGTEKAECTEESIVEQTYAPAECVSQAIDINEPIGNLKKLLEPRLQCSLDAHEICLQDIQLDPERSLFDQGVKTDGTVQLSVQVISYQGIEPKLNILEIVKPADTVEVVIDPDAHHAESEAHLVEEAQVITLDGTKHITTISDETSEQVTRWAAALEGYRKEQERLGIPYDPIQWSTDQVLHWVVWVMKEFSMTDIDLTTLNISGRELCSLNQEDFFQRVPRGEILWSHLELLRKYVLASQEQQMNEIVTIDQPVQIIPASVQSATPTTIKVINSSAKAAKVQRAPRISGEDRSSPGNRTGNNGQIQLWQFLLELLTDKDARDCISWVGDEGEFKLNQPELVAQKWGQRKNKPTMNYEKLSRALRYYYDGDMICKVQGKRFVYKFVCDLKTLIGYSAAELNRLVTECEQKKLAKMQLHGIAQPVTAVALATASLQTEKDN
# Outline: as §1
# ERG = biological target: T3, ERG (Homo sapiens, UniProt P11308 1-479)
# T3 sequence: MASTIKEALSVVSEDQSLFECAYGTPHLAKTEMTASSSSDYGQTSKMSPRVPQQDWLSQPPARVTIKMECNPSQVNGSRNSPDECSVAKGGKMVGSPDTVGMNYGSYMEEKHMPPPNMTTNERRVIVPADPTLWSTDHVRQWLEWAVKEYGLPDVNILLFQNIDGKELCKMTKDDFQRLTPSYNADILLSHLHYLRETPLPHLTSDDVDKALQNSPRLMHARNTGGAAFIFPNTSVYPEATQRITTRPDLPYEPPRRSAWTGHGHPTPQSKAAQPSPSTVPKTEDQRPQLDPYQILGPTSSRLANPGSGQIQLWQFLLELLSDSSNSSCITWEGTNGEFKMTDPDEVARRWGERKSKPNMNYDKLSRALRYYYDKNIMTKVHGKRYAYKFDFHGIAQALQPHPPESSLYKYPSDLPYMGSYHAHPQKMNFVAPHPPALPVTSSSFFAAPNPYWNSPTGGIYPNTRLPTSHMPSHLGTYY
# Outline: as §1
# ELF1 = ELF1 (Homo sapiens, UniProt P32519 1-619)
# Outline: as §1
# EHF = biological target: T4, EHF (Homo sapiens, UniProt Q9NZC4 1-300)
# T4 sequence: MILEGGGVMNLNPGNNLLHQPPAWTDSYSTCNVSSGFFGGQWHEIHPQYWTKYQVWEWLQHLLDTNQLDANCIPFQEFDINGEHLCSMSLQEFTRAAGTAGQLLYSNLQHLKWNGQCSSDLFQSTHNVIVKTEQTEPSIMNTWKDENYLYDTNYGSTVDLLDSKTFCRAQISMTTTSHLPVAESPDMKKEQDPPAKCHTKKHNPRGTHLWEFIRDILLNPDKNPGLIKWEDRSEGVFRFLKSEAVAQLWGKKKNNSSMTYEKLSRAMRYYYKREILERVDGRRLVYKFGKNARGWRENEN
# Outline: as §1
# SPIB = SPIB (Homo sapiens, UniProt Q01892 1-262)
# Outline: as §1
# ELK3 = biological target: T5, ELK3 (Homo sapiens, UniProt P41970 1-407)
# T5 sequence: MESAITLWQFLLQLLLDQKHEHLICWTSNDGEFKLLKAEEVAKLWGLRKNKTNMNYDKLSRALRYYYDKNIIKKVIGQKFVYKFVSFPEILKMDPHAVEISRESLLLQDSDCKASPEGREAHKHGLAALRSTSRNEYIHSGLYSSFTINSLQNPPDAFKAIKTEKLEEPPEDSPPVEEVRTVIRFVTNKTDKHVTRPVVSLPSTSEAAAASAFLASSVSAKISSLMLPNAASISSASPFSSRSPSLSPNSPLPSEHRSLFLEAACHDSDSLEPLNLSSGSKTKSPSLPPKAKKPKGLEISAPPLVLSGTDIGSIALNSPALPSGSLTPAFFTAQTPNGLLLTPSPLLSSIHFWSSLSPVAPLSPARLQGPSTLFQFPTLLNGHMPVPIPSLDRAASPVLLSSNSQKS
# Outline: as §1
# ETV5 = ETV5 (Homo sapiens, UniProt P41161 1-510)
# Outline: as §1
# SPIC = biological target: T6, SPIC (Homo sapiens, UniProt Q8N5J4 1-248)
# T6 sequence: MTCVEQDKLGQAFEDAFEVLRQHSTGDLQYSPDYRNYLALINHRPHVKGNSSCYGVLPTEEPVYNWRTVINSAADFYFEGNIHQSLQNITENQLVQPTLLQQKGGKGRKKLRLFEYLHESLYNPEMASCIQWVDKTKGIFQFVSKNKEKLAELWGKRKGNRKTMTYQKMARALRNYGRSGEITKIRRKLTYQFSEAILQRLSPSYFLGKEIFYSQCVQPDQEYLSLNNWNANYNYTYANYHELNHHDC
# Outline: as §1
# ELF4 = ELF4 (Homo sapiens, UniProt Q99607 1-663)
# Outline: as §1
# ELK4 = biological target: T7, ELK4 (Homo sapiens, UniProt P28324-2 1-405)
# T7 sequence: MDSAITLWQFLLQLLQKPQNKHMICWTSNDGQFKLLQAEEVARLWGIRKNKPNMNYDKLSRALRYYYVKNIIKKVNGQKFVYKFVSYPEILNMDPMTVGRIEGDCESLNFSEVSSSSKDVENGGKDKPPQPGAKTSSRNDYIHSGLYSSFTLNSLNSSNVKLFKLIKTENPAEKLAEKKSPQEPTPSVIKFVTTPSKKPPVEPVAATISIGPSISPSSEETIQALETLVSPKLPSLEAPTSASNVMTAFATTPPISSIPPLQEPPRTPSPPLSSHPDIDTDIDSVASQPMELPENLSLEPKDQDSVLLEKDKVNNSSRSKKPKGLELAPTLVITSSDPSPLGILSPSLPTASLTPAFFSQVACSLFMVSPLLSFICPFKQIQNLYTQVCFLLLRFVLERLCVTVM
# Outline: as §1
# ELF3 = biological target: T8, ELF3 (Homo sapiens, UniProt P78545 1-371)
# T8 sequence: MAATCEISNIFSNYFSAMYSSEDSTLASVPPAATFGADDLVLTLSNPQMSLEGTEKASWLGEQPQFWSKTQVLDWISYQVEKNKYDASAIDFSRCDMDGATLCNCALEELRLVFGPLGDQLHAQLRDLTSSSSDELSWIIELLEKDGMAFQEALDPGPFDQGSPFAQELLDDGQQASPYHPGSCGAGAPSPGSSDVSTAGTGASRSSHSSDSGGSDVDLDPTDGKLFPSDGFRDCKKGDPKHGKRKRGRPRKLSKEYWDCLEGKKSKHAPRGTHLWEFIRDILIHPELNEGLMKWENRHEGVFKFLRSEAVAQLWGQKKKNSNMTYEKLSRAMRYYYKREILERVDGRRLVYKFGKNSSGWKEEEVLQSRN
# Outline: as §1
# ETV1 = ETV1 (Homo sapiens, UniProt P50549 1-477)
# Outline: as §1
# ERF = biological target: T9, ERF (Homo sapiens, UniProt P50548 1-548)
# T9 sequence: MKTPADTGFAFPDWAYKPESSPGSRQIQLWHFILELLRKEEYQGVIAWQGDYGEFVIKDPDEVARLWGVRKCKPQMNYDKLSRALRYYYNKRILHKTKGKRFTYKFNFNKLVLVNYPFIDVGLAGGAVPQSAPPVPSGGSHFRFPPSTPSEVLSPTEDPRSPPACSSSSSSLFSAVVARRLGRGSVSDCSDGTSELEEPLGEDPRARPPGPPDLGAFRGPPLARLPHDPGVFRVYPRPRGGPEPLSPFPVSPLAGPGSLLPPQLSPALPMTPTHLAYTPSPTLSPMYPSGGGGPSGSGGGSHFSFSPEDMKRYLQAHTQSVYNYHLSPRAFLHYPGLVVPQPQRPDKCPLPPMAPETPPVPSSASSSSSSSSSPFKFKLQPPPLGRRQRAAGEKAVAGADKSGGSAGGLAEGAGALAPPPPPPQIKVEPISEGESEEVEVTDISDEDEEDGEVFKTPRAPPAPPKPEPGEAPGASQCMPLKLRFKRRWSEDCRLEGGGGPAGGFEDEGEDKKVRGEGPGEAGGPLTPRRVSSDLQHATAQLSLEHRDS
# Outline: as §1
# SPDEF = biological target: T10, SPDEF (Homo sapiens, UniProt O95238 1-335)
# T10 sequence: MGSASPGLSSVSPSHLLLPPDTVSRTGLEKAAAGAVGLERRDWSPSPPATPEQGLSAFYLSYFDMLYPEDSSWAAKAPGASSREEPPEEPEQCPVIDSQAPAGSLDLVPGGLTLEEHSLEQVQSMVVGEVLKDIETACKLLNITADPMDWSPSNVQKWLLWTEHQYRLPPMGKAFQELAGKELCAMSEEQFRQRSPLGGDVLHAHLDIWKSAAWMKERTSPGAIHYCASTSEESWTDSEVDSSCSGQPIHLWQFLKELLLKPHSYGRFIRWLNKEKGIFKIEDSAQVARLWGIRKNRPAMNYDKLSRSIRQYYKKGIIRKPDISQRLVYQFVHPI
# Outline: as §1
# ETV3 = biological target: T11, ETV3 (Homo sapiens, UniProt P41162-2 1-143)
# T11 sequence: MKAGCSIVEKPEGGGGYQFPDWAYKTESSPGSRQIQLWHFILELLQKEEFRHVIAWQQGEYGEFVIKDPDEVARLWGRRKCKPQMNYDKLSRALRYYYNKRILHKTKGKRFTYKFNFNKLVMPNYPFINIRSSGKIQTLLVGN
# Outline: as §1
# Chain of ETV1 (P50549 whole entry): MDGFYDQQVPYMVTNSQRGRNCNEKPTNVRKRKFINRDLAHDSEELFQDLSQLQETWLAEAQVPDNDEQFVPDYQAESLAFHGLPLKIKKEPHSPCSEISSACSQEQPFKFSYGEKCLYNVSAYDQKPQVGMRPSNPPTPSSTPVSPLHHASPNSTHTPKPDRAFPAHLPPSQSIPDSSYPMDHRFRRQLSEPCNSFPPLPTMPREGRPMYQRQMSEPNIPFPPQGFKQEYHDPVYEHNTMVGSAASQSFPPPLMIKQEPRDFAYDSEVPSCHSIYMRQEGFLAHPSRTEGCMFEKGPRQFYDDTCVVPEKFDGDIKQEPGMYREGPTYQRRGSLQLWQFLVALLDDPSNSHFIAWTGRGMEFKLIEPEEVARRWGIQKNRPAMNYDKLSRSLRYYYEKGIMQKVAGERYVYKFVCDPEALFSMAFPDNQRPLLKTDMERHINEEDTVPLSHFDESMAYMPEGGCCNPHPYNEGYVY
# Chain of ELF1 (P32519 whole entry): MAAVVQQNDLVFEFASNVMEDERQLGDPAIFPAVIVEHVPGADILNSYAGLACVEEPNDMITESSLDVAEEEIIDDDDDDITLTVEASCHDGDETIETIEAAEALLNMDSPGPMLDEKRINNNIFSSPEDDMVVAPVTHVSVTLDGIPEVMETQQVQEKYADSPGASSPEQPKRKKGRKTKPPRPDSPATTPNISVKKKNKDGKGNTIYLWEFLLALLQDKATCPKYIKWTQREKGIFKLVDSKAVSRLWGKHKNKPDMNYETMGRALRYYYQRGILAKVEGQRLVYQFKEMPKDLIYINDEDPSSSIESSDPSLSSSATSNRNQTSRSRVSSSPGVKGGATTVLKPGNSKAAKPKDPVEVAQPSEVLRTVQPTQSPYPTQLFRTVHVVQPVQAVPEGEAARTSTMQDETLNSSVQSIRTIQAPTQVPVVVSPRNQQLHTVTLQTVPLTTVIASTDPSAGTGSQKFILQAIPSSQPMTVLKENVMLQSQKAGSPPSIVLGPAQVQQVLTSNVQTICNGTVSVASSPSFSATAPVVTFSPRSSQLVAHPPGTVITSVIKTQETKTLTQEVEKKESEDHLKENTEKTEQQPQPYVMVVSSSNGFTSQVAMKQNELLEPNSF
# Chain of SPIB (Q01892 whole entry): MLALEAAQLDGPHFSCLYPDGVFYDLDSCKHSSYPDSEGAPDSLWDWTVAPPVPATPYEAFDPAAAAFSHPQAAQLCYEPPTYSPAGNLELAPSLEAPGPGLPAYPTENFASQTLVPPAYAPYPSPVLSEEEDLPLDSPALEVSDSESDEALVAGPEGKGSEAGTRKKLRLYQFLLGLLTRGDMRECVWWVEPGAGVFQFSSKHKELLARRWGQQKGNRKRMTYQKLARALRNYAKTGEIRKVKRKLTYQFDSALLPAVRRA
# Chain of ELF4 (Q99607 whole entry): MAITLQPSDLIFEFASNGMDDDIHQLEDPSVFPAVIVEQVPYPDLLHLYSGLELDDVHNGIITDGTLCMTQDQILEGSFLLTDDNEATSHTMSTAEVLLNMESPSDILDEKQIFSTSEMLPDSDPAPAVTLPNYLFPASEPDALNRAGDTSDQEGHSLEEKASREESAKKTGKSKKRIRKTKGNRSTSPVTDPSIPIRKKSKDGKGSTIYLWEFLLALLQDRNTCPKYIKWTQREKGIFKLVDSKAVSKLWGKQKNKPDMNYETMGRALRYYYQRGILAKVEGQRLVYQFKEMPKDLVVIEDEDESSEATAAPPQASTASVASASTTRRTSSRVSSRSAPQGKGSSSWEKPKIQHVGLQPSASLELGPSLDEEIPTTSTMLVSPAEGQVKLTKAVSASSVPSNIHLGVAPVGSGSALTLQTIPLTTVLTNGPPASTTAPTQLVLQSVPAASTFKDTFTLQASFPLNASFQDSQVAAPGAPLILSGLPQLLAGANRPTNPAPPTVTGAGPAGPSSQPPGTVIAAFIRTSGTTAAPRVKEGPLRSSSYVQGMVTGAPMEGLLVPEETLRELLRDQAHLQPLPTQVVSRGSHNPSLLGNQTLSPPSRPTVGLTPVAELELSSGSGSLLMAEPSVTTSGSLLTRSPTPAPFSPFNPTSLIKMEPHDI
# Chain of ETV5 (P41161 whole entry): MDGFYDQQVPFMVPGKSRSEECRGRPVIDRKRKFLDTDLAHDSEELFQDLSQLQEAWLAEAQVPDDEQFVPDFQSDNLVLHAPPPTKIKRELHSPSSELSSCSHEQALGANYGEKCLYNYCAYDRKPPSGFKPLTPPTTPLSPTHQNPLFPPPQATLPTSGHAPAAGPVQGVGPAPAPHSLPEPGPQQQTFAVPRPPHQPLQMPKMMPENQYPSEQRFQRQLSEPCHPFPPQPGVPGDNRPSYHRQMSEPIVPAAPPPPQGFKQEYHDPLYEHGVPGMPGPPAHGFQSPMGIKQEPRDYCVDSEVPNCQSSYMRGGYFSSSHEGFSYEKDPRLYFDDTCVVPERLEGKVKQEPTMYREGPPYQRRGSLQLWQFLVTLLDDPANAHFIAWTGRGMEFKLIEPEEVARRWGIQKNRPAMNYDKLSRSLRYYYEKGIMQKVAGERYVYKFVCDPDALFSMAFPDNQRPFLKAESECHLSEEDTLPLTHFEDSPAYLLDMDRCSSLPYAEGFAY
sequence,measurement,setting,value
GTACTG,binding signal,ELK1,"1.02 fold enrichment (6-mer frequency, TF over GST control)"
same,binding signal,GABPA,"1.04 fold enrichment (6-mer frequency, TF over GST control)"
same,binding signal,ERG,"1.09 fold enrichment (6-mer frequency, TF over GST control)"
same,binding signal,ELF1,"1.12 fold enrichment (6-mer frequency, TF over GST control)"
same,binding signal,EHF,"1.06 fold enrichment (6-mer frequency, TF over GST control)"
same,binding signal,SPIB,"1 fold enrichment (6-mer frequency, TF over GST control)"
same,binding signal,ELK3,"1.08 fold enrichment (6-mer frequency, TF over GST control)"
same,binding signal,ETV5,"1.08 fold enrichment (6-mer frequency, TF over GST control)"
same,binding signal,SPIC,"1.04 fold enrichment (6-mer frequency, TF over GST control)"
same,binding signal,ELF4,"1.05 fold enrichment (6-mer frequency, TF over GST control)"
same,binding signal,ELK4,"1.15 fold enrichment (6-mer frequency, TF over GST control)"
same,binding signal,ELF3,"1 fold enrichment (6-mer frequency, TF over GST control)"
same,binding signal,ETV1,"1.02 fold enrichment (6-mer frequency, TF over GST control)"
same,binding signal,ERF,"1.02 fold enrichment (6-mer frequency, TF over GST control)"
same,binding signal,SPDEF,"1.03 fold enrichment (6-mer frequency, TF over GST control)"
same,binding signal,ETV3,"1.11 fold enrichment (6-mer frequency, TF over GST control)"
